The values that follow come from PubChem BioAssay (Tox21).

Structures are written as SMILES. Results filed as inconclusive are left out. Entries that show only a call come without a potency. Where a structure was tested more than once in an assay, its records may differ in their call. Active and inactive are the calls of the source. Calls come from the whole dose curve.
Potency is the fitted concentration of half-maximal effect.

The nature of the assay: qHTS assay to identify small molecule agonists of H2AX - cell viability counter screen (AID 1224847). For activity change, negative = cytotoxicity: top concentration of the series differs between compounds. Note: nearly all actives have a fitted effect of over 30% in size. Conditions: CHO-K1 viability, CellTiter-Glo luminescence, 3 h; series mostly up to 154 µM; activity change, negative = cytotoxicity: at the top concentration. The source says:
National Center for Advancing Translational Sciences [NCATS]
NIH Chemical Genomics Center [NCGC]
U.S. Environmental Protection Agency [EPA]
National Institutes of Environmental Health Sciences [NIEHS]
National Toxicology Program [NTP]
U.S. Food and Drug Administration [FDA]
HTRF phospho-H2AX (Ser139) assay (Cisbio Bioassays, US) enables the quantitative detection of the histone variant H2AX when phosphorylated on serine 139. When double-stranded DNA breaks, either by ionizing radiation or endogenous physiological processes, H2AX becomes phosphorylated at Ser139. This phospho-Ser139 serves as a sensitive biomarker for the detection of such breaks, localizing the site of DNA repair. So, HTRF phospho-H2AX Ser139 is a pertinent assay to study genome stability, the cell cycle, DNA repair, and it serves as a biomarker for cancer, and to understand aging. Wild type CHO-K1 cells were used to identify the inducers of Phospho-H2AX Ser 139 from the Tox21 compound collections. Also cytotoxicity of the Tox21 10K compound library against the CHO-K1 cell line was tested by measuring the cell viability using CellTiter-Glo assay (Promega, Madison, WI).
Tox21 Assay Protocol Summary:
The CHO-K1 cells suspended in culture medium containing 10% FBS were dispensed at 1000 cells/ 3 ul/well in 1536-well white wall/solid bottom plates (Greiner Bio-One North America, NC) using a Multidrop Combi (Thermo Fisher Scientific Inc., Waltham, MA). After the assay plates were incubated at 37C overnight, 23 nl of compounds at 15 concentrations (from 5-48 columns) or positive control (from 1 to 4 columns) were transferred to the assay plates using a Pintool station (Wako, San Diego, CA) into each well resulting in a final DMSO concentration of 0.76%. After 3hr incubation at 37C, 3 uL/well CellTiter-Glo luminescent cell viability reagent (Promega Corporation, Madison, WI) was added using a Flying Reagent Dispenser (FRD) (Aurora Discovery, CA). After incubation at room temperature for 30 min, the luminescence intensity was read using a ViewLux plate reader (PerkinElmer, Waltham, MA).
On to `COS(=O)(=O)OC`, for which the Potency result is “inactive”.
In the case of `Cl/C=C/Cl`, the Potency result was “inactive”.
The same measure, in the same setting: the value for `ClC(Cl)c1ccccc1` was “inactive”; that for `CCSC(=O)N1CCCCCC1` was “inactive”.
Still for that read-out and setting: the value for `CN(C)C(=O)Nc1cccc(C(F)(F)F)c1` was “inactive”.
For `Nc1cccc(Cl)c1`, the Potency result was “inactive”.
On the same count and under the same terms, the value for `COc1cc(-c2ccc(N)c(OC)c2)ccc1N` was “inactive”; that for `CNC(=O)O/N=C/C(C)(C)S(C)=O` (stereo not given) was “inactive”.
The same measure, in the same setting: the value for `CC(C)c1cccc(C(C)C)c1O` was 50.5 µM (active) and inactive; that for `CCCOC(=O)c1ccccc1C(=O)OCCC` was “inactive”.
For the compound `COC(C)(C)CCCC(C)C/C=C/C(C)=C/C(=O)OC(C)C` (stereo not given), the “activity change, negative = cytotoxicity” value was 0.492% [at 70.9 µM] (inactive).
Regarding `Cc1ccc(O)c(C)c1`, the Potency result was “inactive”.
On the same count and under the same terms, next, `O=C(O)COc1ccccc1`: “inactive”; `O=P1(NCCCl)OCCCN1CCCl` (stereo not given): “inactive”; `CC12CC1(C)C(=O)N(c1cc(Cl)cc(Cl)c1)C2=O` (stereo not given): “inactive”.
For `NNc1ccccc1`, the Potency result was “inactive”.
The same measure, in the same setting: the value for `CNC(=O)O/N=C/C(C)(C)S(C)(=O)=O` was “inactive”; that for `CN(C)C(=O)C(c1ccccc1)c1ccccc1` was “inactive”; that for `O=C(O)c1cc(Oc2ccc(C(F)(F)F)cc2Cl)ccc1[N+](=O)[O-]` was “inactive”.
On the same count and under the same terms, the value for `Sc1ccccc1` was “inactive”.
With `COc1nc(NC(C)C)nc(NC(C)C)n1`, the Potency result was “inactive”.
Still for that read-out and setting: the value for `N#CN=C(N)N` was “inactive”.
As for `Cl[C@H]1OCCO[C@@H]1Cl`, the Potency entry was “inactive”.
The same measure, in the same setting: next, `Nc1cc(Cl)cc(Cl)c1`: “inactive”; `Cc1ccc(N)cc1`: “inactive”; `O=C(O)CCCc1ccc(N(CCCl)CCCl)cc1`: “inactive”.
Same read-out and setting: next, `OC[C@@H](O)[C@H]1O[C@@H]2O[C@H](C(Cl)(Cl)Cl)O[C@@H]2[C@H]1O`: “inactive”.
The same measure, in the same setting: the value for `O=C(O)Cc1ccccc1` was “inactive”; that for `O=C/C=C/c1ccccc1` was “inactive”.
For `C[C@]12CC[C@H](O)CC1=CC[C@@H]1[C@@H]2CC[C@]2(C)C(=O)CC[C@@H]12`, the Potency was 89.8 µM (active) and inactive.
Still for that read-out and setting: the value for `CC(C)CCCCCCOC(=O)c1ccccc1C(=O)OCCCCCCC(C)C` was “inactive”; that for `CC(=O)C1CCOC1=O` (stereo not given) was “inactive”; that for `Cc1cccc(N)c1C` was “inactive”.
As for `Cc1cccc(N)c1`, the Potency entry was “inactive”.
Still for that read-out and setting: the value for `CNC(=O)O/N=C(\SC)C(=O)N(C)C` was “inactive”.
Take `CN(C)NC(=O)CCC(=O)O`: the Potency entry was “inactive”.
The same measure, in the same setting: the value for `N#Cc1cccc(C#N)c1` was “inactive”; that for `OCC(O)CCl` (stereo not given) was “inactive”; that for `OCc1ccco1` was “inactive”.
The same measure, in the same setting: the value for `CN(C)CCC#N` was “inactive”.
